Measured values from ChEMBL document CHEMBL1961873, “Compounds: GSK PKIS; Assays: Nanosyn kinase panel” (2012).

Columns and labels:
[1] = biological target: T1, Inhibitor of nuclear factor kappa-B kinase subunit epsilon (Homo sapiens) (UniProt Q14164); details: at 1 µM;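 also: reported values are averaged percent inhibition figures against human IKKε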
T1 sequence (whole entry): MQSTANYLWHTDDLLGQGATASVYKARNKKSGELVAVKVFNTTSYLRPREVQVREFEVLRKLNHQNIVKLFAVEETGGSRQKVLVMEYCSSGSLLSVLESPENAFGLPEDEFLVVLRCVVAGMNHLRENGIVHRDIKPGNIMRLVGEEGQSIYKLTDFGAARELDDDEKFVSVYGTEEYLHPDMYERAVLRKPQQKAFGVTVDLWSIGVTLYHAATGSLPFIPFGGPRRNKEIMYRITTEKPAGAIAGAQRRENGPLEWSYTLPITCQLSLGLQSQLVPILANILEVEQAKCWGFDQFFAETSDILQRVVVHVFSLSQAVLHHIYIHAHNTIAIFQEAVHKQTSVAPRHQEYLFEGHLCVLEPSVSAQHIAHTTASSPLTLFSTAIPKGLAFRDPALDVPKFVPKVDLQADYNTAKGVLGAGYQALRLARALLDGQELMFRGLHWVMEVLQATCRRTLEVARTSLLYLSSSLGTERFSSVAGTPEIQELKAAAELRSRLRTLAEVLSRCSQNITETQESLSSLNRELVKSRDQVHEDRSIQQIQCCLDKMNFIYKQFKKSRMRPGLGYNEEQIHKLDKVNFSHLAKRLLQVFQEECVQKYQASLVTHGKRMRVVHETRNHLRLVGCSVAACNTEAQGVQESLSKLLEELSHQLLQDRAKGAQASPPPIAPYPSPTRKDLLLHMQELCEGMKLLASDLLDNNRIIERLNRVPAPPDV

[2] = biological target: T2, Serine/threonine-protein kinase Nek1 (Homo sapiens) (UniProt Q96PY6); details: at 0.1 µM
T2 sequence (whole entry): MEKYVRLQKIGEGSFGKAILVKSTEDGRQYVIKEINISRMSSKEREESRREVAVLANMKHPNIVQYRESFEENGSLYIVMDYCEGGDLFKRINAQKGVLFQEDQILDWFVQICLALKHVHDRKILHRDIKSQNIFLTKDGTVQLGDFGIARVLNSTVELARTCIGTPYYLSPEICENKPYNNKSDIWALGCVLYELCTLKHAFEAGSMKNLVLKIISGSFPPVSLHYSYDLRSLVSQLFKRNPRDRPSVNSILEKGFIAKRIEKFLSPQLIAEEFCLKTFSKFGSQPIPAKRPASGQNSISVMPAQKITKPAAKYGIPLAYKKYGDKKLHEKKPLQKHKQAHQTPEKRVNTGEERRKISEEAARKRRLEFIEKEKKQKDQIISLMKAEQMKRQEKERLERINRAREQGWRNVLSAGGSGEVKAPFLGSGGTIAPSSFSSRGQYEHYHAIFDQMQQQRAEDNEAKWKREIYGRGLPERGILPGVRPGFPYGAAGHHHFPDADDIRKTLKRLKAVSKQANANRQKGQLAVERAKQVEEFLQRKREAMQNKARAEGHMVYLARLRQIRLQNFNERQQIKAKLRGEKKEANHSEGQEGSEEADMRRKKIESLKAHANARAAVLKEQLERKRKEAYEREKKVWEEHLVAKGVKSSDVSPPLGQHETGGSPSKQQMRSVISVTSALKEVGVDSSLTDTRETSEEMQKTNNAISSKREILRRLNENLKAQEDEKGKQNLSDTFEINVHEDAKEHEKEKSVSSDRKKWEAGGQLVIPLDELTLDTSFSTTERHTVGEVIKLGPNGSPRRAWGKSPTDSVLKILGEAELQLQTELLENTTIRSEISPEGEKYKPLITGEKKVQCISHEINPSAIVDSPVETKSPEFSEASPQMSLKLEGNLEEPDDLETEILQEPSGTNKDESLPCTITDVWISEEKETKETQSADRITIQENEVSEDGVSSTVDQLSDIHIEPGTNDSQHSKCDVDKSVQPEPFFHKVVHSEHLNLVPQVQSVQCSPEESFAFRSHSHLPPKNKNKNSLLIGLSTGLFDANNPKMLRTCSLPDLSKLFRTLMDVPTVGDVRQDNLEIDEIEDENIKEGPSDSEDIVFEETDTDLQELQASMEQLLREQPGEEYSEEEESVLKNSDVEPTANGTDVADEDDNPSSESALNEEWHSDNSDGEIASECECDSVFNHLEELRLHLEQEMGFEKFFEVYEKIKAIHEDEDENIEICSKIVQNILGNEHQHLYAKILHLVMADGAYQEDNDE

[3] = biological target: T2, Serine/threonine-protein kinase Nek1 (Homo sapiens); details: at 1 µM
[4] = biological target: T3, Serine/threonine-protein kinase Nek2 (Homo sapiens) (UniProt P51955); details: at 0.1 µM
T3 sequence (whole entry): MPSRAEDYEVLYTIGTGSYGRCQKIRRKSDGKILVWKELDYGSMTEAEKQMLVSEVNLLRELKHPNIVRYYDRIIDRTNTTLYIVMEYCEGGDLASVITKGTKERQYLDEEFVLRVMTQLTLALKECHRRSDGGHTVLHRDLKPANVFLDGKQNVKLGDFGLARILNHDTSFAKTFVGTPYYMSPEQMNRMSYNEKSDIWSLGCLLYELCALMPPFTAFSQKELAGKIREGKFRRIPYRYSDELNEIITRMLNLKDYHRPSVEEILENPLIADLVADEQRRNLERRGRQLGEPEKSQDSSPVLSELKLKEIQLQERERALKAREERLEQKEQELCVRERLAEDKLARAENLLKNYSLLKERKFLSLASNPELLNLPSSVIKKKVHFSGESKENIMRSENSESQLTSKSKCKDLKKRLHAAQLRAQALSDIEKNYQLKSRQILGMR

[5] = biological target: T3, Serine/threonine-protein kinase Nek2 (Homo sapiens); details: at 1 µM
[6] = biological target: Serine/threonine-protein kinase Nek6 (Homo sapiens) (UniProt Q9HC98); details: at 0.1 µM
[7] = biological target: Serine/threonine-protein kinase Nek6 (Homo sapiens) (UniProt Q9HC98); details: at 1 µM
[8] = biological target: Serine/threonine-protein kinase Nek7 (Homo sapiens) (UniProt Q8TDX7); details: at 0.1 µM
[9] = biological target: Serine/threonine-protein kinase Nek7 (Homo sapiens) (UniProt Q8TDX7); details: at 1 µM
[10] = biological target: T4, Serine/threonine-protein kinase Nek9 (Homo sapiens) (UniProt Q8TD19); details: at 0.1 µM
T4 sequence (whole entry): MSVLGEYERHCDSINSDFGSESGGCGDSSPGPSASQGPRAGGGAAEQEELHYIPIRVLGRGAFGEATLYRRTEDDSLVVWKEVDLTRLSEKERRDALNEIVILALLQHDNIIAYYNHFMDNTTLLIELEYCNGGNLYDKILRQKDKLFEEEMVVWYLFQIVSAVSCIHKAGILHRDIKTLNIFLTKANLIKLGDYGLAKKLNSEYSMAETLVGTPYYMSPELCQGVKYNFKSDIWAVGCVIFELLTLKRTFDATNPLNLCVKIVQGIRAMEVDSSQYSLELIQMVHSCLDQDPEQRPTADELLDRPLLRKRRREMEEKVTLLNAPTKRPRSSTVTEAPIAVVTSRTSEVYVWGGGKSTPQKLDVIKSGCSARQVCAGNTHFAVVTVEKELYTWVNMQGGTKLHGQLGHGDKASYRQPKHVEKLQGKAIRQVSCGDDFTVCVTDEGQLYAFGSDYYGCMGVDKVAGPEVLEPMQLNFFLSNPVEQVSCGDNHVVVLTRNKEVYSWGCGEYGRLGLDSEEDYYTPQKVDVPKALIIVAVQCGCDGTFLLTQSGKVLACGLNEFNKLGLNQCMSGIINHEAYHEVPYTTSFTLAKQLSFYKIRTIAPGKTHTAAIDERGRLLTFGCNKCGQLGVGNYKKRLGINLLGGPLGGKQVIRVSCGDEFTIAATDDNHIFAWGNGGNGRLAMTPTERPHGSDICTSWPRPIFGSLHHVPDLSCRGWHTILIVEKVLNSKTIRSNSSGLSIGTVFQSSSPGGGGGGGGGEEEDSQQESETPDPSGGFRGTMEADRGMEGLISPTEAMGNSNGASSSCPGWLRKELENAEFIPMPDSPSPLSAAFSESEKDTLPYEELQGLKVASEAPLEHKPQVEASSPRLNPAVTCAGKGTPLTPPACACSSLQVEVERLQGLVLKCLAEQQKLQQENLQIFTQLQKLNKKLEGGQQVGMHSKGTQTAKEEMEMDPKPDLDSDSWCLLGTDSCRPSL

[11] = biological target: T4, Serine/threonine-protein kinase Nek9 (Homo sapiens); details: at 1 µM
[12] = biological target: Serine/threonine-protein kinase PLK1 (Homo sapiens) (UniProt P53350); details: at 0.1 µM
[13] = biological target: Serine/threonine-protein kinase PLK1 (Homo sapiens) (UniProt P53350); details: at 1 µM
[14] = biological target: T5, Dual specificity protein kinase TTK (Homo sapiens) (UniProt P33981); details: at 0.1 µM
T5 sequence (whole entry): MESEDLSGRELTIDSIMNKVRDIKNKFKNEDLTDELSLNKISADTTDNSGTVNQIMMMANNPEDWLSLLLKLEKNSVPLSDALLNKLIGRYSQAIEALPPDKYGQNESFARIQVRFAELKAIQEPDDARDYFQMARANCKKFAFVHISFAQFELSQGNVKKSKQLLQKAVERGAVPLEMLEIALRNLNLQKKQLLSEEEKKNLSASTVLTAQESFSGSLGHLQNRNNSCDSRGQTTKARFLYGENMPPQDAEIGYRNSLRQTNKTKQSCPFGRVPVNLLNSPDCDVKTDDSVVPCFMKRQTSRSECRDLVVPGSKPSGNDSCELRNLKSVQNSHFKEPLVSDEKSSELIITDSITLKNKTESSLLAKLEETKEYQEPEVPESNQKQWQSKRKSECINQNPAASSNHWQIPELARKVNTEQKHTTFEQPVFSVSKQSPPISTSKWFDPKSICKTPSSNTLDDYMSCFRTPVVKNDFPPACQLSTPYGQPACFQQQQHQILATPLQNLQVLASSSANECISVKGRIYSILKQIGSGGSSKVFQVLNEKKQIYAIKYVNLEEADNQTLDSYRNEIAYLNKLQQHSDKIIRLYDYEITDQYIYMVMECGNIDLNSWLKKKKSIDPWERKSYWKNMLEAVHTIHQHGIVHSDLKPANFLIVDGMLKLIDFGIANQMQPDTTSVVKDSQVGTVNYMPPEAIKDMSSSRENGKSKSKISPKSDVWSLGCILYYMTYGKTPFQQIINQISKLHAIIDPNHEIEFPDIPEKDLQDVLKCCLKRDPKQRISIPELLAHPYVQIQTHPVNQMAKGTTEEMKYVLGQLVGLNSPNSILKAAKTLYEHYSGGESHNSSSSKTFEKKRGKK

[15] = test system: T6, Receptor-type tyrosine-protein kinase FLT3 (Homo sapiens), P36888 [D835Y]; details: at 1 µM
T6 sequence (whole entry): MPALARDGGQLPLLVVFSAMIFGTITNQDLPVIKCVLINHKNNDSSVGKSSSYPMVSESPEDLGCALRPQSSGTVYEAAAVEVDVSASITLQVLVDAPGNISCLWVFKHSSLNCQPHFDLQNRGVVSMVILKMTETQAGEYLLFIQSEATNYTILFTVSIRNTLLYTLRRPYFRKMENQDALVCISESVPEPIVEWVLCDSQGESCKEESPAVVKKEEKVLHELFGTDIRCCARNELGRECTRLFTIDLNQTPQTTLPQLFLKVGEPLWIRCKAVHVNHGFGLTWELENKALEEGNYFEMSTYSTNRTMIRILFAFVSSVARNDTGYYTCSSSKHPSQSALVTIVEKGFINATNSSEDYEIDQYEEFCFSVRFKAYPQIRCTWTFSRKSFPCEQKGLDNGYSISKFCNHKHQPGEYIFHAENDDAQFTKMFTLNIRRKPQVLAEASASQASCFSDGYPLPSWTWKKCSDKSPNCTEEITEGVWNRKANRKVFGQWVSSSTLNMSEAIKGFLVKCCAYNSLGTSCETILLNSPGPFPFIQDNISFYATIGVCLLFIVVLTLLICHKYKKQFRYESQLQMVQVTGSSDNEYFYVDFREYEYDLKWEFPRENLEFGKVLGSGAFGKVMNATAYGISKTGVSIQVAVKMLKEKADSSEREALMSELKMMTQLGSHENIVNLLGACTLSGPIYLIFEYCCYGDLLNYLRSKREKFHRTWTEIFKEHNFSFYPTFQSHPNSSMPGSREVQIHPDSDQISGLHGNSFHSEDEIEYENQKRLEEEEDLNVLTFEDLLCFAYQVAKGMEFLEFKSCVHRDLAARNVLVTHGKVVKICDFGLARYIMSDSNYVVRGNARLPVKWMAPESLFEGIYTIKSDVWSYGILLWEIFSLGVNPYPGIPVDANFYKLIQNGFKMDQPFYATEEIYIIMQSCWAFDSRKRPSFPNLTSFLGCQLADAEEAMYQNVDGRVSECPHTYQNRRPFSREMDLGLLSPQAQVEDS

[16] = biological target: Vascular endothelial growth factor receptor 3 (Homo sapiens) (UniProt P35916); details: at 0.1 µM
[17] = biological target: Vascular endothelial growth factor receptor 3 (Homo sapiens) (UniProt P35916); details: at 1 µM
[18] = biological target: Macrophage colony-stimulating factor 1 receptor (Homo sapiens) (UniProt P07333); details: at 0.1 µM
[19] = biological target: Macrophage colony-stimulating factor 1 receptor (Homo sapiens) (UniProt P07333); details: at 1 µM
[20] = biological target: Tyrosine-protein kinase Fyn (Homo sapiens) (UniProt P06241); details: at 0.1 µM
Chain of Tyrosine-protein kinase Fyn (Homo sapiens) (P06241 2-537 limits assumed): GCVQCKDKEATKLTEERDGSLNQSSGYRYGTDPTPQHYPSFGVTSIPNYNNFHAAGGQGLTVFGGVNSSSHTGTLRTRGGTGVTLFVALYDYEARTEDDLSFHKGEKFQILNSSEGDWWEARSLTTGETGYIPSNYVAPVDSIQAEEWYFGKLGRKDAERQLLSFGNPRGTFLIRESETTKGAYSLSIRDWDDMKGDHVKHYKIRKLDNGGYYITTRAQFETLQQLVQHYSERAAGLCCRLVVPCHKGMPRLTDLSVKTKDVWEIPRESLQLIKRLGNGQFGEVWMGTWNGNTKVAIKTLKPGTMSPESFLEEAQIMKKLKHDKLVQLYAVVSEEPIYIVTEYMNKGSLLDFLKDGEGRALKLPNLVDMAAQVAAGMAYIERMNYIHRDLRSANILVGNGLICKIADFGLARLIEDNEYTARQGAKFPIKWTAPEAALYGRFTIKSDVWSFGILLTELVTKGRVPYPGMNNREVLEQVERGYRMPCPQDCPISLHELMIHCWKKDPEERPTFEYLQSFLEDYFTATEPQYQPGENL

Chain of Serine/threonine-protein kinase Nek7 (Homo sapiens) (Q8TDX7 whole entry, looked up): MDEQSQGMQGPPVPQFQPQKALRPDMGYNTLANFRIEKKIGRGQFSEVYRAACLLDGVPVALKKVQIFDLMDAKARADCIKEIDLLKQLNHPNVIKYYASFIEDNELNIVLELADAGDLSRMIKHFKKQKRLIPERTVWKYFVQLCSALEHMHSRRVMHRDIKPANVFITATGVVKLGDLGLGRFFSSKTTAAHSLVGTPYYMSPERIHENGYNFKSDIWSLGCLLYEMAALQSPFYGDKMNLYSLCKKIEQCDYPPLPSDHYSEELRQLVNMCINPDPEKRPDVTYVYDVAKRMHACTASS
Chain of Macrophage colony-stimulating factor 1 receptor (Homo sapiens) (P07333 whole entry): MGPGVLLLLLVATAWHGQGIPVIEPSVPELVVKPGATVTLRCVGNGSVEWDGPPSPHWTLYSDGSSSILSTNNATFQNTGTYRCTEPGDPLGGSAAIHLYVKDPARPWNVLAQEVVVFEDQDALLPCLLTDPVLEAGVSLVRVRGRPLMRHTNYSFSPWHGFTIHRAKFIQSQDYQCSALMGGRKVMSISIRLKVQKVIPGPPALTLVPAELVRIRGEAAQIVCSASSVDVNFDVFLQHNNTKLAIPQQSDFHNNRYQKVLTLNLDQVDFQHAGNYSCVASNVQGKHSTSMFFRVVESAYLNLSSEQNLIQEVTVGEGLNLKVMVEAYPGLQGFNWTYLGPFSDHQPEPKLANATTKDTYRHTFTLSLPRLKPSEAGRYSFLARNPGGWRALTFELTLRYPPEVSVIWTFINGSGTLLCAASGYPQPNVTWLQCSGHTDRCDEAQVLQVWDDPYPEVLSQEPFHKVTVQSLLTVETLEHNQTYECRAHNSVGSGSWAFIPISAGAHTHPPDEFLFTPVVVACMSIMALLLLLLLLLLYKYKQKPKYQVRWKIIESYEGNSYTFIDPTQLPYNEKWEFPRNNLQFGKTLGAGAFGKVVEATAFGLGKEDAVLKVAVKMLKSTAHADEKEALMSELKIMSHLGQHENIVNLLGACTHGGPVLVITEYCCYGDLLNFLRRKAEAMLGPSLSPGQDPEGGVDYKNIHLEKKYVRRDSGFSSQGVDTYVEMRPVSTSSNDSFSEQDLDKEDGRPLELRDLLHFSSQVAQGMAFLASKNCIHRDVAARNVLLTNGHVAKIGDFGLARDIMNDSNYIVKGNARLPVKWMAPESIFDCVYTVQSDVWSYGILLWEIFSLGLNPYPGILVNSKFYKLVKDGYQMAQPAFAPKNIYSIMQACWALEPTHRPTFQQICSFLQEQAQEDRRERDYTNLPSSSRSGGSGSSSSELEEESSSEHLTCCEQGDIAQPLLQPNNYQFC
Chain of Serine/threonine-protein kinase PLK1 (Homo sapiens) (P53350 whole entry): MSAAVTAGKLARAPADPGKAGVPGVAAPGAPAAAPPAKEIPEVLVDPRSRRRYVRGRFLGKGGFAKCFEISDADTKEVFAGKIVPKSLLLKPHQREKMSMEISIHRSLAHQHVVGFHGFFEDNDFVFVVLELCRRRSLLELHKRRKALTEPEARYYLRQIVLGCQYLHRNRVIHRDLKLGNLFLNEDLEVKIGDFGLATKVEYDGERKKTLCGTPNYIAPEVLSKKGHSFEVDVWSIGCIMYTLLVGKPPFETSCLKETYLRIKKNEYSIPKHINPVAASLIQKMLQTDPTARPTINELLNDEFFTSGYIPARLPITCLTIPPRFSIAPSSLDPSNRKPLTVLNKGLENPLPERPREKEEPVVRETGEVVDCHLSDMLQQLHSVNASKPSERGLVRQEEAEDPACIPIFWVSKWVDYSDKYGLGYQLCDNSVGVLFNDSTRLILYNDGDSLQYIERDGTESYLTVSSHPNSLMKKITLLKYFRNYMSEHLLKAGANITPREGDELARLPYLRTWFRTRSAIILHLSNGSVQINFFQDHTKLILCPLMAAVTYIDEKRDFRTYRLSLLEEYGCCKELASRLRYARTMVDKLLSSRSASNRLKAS
Chain of Serine/threonine-protein kinase Nek6 (Homo sapiens) (Q9HC98 whole entry): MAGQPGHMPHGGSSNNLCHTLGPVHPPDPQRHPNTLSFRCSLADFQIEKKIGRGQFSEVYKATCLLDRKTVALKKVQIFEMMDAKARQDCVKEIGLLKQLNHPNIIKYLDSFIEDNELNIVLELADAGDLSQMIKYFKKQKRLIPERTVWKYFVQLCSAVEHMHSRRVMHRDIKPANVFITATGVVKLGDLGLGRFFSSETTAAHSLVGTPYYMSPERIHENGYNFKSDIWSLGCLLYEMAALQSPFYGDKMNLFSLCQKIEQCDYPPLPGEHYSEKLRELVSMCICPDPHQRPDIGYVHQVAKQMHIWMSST
Chain of Vascular endothelial growth factor receptor 3 (Homo sapiens) (P35916 whole entry): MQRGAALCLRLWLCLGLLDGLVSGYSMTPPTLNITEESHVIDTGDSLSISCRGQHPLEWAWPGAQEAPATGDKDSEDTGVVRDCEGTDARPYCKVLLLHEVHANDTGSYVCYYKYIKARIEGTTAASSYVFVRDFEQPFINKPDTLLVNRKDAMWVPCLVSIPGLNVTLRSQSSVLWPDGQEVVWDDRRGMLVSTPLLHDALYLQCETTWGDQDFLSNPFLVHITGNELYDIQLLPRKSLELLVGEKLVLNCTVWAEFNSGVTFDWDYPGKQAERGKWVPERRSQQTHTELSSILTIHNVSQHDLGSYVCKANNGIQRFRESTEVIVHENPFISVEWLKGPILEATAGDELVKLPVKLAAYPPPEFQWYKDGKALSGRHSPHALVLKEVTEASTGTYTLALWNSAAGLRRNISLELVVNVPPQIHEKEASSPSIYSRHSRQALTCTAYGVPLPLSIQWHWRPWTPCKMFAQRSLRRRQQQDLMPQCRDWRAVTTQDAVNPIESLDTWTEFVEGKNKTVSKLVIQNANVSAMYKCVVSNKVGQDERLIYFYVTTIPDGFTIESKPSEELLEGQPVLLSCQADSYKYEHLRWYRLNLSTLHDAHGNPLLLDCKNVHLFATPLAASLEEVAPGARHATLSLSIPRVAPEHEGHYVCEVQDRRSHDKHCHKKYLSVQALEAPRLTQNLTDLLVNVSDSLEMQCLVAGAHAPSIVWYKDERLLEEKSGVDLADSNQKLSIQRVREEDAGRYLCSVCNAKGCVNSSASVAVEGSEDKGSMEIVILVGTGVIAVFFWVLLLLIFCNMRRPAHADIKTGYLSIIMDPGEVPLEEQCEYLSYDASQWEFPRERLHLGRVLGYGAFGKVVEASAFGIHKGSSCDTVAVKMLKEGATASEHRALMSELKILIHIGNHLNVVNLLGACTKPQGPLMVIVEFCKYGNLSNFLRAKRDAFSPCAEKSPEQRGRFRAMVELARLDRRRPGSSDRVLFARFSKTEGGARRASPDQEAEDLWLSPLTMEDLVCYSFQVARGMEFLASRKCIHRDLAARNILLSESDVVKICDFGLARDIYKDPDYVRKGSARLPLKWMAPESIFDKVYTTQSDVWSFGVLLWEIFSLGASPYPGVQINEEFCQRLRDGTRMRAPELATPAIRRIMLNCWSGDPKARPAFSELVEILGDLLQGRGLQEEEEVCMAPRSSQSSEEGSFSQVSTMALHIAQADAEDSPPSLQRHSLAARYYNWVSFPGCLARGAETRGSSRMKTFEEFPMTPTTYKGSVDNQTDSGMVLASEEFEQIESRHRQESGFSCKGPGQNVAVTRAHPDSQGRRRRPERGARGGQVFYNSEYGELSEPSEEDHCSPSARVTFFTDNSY

`NC(=O)c1cccc(Nc2nccc(Nc3cccc(F)c3)n2)c1` showed an inhibition [1] of 3.29%, an inhibition [2] of 2.58% and an inhibition [3] of 5.37%. For the same compound, the inhibition [4] was 3.22%, the inhibition [5] was 1.09% and the inhibition [6] was 0.35%. The inhibition [7] was 0.89%, the inhibition [8] was 2.07% and the inhibition [9] was 1.47%. It also gave an inhibition [10] of 8.72%, an inhibition [11] of 11% and an inhibition [12] of 2.05%. It also gave an inhibition [13] of 6.07%, an inhibition [14] of 2.31% and an inhibition [15] of 21.2%. It also gave an inhibition [16] of 1.81%, an inhibition [17] of 30.6% and an inhibition [18] of 22.1%. It also gave an inhibition [19] of 62.5% and an inhibition [20] of 7.98%.
For `NS(=O)(=O)c1cccc(-c2cc3ccncc3cc2OCc2ccccc2)c1`, the inhibition [1] was 5.04%, the inhibition [2] was 2.64% and the inhibition [3] was 2.55%. The inhibition [4] was 5.53%, the inhibition [5] was 6.81% and the inhibition [6] was 0.87%. It also gave an inhibition [7] of -0.35%, an inhibition [8] of 5.92% and an inhibition [9] of 3.78%. It also gave an inhibition [10] of 2.36%, an inhibition [11] of 5.52% and an inhibition [12] of 3.05%. For the same compound, the inhibition [13] was 4.2%, the inhibition [14] was 7.53% and the inhibition [15] was -1.3%. The inhibition [16] was 15.2%, the inhibition [17] was 18.5% and the inhibition [18] was 4.7%. The inhibition [19] was 5.36% and the inhibition [20] was 4.1%.
